# From PubChem BioAssay
# This is one part of a sample in which hits are shown more often than they occur.
# HT1080 IDH1KD tx – kills HT-1080 cells with IDH1 knockdown; Potency, µM (top dose mostly 46.1 µM), without a hit: at the top dose activity, negative = toxicity, hits mostly cytotoxic; AID 686971; HT-1080 IDH1 knockdown viability, ATP luminescence, 48 h; actives 2% (n = 360,000);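 note: potency is the fitted concentration of half-maximal effect; 0% = DMSO wells and -100% = cell-free medium wells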
#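 Cytotoxicity counter-line: IDH1KD HT-1080, 48 h, CellTiter-Glo. Curves classed by r2, magnitude and activity.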
# ALOX12 inh – blocks human arachidonate 12S-lipoxygenase; P18054; purified 12hLO, xylenol orange hydroperoxide absorbance; Potency, µM (series often up to 108 µM), without a hit: at the top dose activity change, negative = inhibition, usual class: inhibitors; actives 1.1% (n = 580,000); AID 1671190; note: potency is the fitted concentration of half-maximal effect
# Target sequence (P18054 whole entry, looked up): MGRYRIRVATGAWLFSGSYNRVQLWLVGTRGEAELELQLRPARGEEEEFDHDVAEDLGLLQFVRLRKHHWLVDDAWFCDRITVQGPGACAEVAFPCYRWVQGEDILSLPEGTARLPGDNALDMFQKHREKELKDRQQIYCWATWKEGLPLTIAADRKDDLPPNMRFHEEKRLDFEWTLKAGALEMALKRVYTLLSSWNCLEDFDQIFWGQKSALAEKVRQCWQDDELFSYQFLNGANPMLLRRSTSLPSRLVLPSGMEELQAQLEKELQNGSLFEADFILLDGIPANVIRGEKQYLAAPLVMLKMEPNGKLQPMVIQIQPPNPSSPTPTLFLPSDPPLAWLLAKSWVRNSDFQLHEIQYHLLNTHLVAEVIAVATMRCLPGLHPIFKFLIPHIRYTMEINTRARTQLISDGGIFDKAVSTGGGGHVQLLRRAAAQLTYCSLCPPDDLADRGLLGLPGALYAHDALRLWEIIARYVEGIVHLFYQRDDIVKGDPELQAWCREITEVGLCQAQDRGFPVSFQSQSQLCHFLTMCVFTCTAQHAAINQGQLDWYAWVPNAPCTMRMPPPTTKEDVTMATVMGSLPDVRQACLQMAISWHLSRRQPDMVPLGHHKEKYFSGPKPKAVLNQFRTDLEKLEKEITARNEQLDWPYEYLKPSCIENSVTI
#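 Purified human 12hLO (150 nM final) in 25 mM Hepes, 0.01% Triton X-100, pH 7.0 was preincubated 15 min at room temperature with compound. Then 40 uM arachidonic acid was added, 30 min. Hydroperoxide was read by Fe-XO absorbance ratio 573/405 nm.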
# TDP1 cell noCPT – qHTS for Inhibitors of human tyrosyl-DNA phosphodiesterase 1 (TDP1): qHTS in cells in absence of CPT; DT40 Tdp1-/- hTDP1 cells, no CPT, ATP luminescence, 48 h; Potency, µM (titrated, usually from 46.2 µM), without a hit: at the top dose activity change, negative = growth inhibition, most hits filed as inhibitors; actives 15% (n = 420,000); note: potency is the fitted concentration of half-maximal effect; nearly all actives have a fitted effect of over 55% in size
#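 Luminescent ATP content (CellTiter-Glo) served as the growth readout. Knockout chicken DT40 cells expressing human TDP1 were exposed to compounds without camptothecin for a minimum 48 hr at 37 °C.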
# HT1080NT lethal – kills 2HG-producing HT-1080-NT fibrosarcoma cells | actives 1.6% (n = 360,000) | Potency, µM (series often up to 46.1 µM), for inactives: at the highest dose activity, negative = less viability, hits mostly cytotoxic | HT-1080-NT fibrosarcoma viability, CellTiter-Glo ATP luminescence, 48 h;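 note: NT is the 2HG producing partner of a matched IDH1 knockdown line; potency is the fitted concentration of half-maximal effect; 0% = DMSO-treated cells and -100% = media-only wells without cells; nearly all actives have a fitted effect of over 55% in size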
#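 Viability by CellTiter-Glo luminescence after 48 h compound exposure at 37C of HT-1080-NT cells (750/well, RPMI, 5% FBS). % activity scaled between DMSO wells and medium-only wells, then curve-fitted and categorized by curve class.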
# DT40 TDP1 CPT – DT40-hTDP1 cell growth loss with CPT; chicken DT40 Tdp1-/-;hTDP1 cells + 20 nM CPT, ATP luminescence, 48 h; actives 12% (n = 420,000); Potency, µM (highest dose often 46.2 µM), for the others: top-dose activity change, negative = growth inhibition, actives largely listed as inhibitors; note: potency is the fitted concentration of half-maximal effect; nearly all actives have a fitted effect of over 55% in size
#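 Chicken DT40 Tdp1-/- cells complemented with human TDP1, 400 cells/well, exposed to compounds plus 20 nM camptothecin for at least 48 h at 37 C; viability read as ATP content by CellTiter-Glo luminescence.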
# IL1B secr inh – inflammasome signaling inhibition, IL-1 beta readout. THP-1 LPS/ATP IL-1B secretion, AlphaLISA, 16 h; active compounds read low. activity change, % at 57.5 µM. actives 4.7% (n = 360,000). AID 743279; in the data active = activity change below about -50%; inconclusive = mostly about -30% to -49%
#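 Secreted IL-1B measured by AlphaLISA bead assay after 16 h compound exposure of THP-1 cells; compounds (final up to 57.5 uM) added 1 h before LPS (250 ng/mL) and ATP (1.25 mM) stimulation; lower signal means less secretion.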
# The depositor's hits bear a star; u = inconclusive; x = not tested or not shown; ! = not active in a repeat; [ ] = remark or other dose. Unless noted, calls come from the whole dose curve; as a rule, active = well fitted curve in the direction sought with a large enough effect; inconclusive = small, poorly fitted or top-dose-only effect, or another doubt; inactive = no such curve, though single readings can be large; an effect the other way counts as inactive or inconclusive. Unless noted, % is set by controls: 0 for no effect and ±100 for the full control effect.
SMILES,HT1080 IDH1KD tx,ALOX12 inh,TDP1 cell noCPT,HT1080NT lethal,DT40 TDP1 CPT,IL1B secr inh
COc1ccccc1NC(=O)CC(c1ccc(OC(C)C)cc1)c1ccccc1OC (stereo unspecified),7%,1%,21µM*,10%,16µM*,10
O=C(Nc1ccc(C2=NCCN2)cc1)c1ccc(C(=O)Nc2ccc(C3=NCCN3)cc2)c(Cl)c1,1%,0%,5.2µM*,-8%,7.3µM*,7
COc1cc(NC(=O)C2CCN(S(=O)(=O)c3cccs3)CC2)cc(OC)c1,-11%,u,u,-1%,18µM*,-14
CN(Cc1ccccn1)C(=O)c1cc(COc2ccc(F)c(F)c2)on1,-3%,18%,u,0%,18µM*,-14
O=[N+]([O-])c1ccc(O)c(-c2nn[nH]n2)c1,13%,0%,u,5%,18µM*,7
COc1ccc(S(=O)(=O)N2CCCCCC2)cc1C(=O)N1CCN(c2ccc(F)cc2)CC1,0%,26%,21µM*,-3%,u,u
COc1ccc(/C=C2\SC(=O)N(CC(=O)Nc3ccc(F)cc3)C2=O)cc1O,-23%,0%,15µM*,-1%,u,u
Cc1cc(C)c(C)c(S(=O)(=O)ON2C(=O)c3ccccc3C2=O)c1C,7.3µM*,-26%,2.3µM*,u,2.6µM*,-119*
CCOC(=O)C1(C)C=C(Nc2cccc(C)c2)C(=O)N1c1ccccc1 (stereo unspecified),x,-11%,18µM*,x,u,x
Cc1cccc(NC(=O)c2nc[nH]c2C(=O)NCc2ccccc2)c1,-11%,-4%,u,-24%,u,-5
Cc1oc2c(c1C(=O)NC1CCCC1)CN(Cc1ccc(F)cc1)CC2,x,13µM*,x,x,x,x
C=CC[C@@H](CC(=O)NCCO)C(=O)NCCOC(=O)[C@@H](CC=C)Cc1ccc(F)cc1,-1%,-9%,-10%,-1%,-11%,27
O=C(NCCN1CCOCC1)c1cc(Sc2ccc(F)cc2F)nc2ccccc12,-21%,0%,-30%,-7%,u,-14
Cc1cccc(N/C(N)=N/c2nc(C(F)(F)F)cc(C(F)(F)F)n2)c1,12%,-4%,5%,17%,0%,4
COc1ccc(Br)cc1CN(C)C(=O)Cc1ccc(S(=O)(=O)N2CCOCC2)s1,-10%,-20%,21µM*,-1%,u,-2
CCc1ccc(NC(=O)C2CCCN(S(=O)(=O)c3ccc4c(c3)CC(C)N4C(C)=O)C2)cc1 (stereo unspecified),-1%,6%,26µM*,7%,16µM*,-5
CC(C)(C)OC(=O)N1CCC(c2c(C(=O)NCc3ccco3)cnn2-c2ccc(F)cc2F)CC1,x,-13%,u,x,23µM*,x
C/C(=N/NC(=S)NCc1ccccc1)c1ccc(Cl)c(Cl)c1,x,-24%,x,x,x,x
CC1(Oc2ccc(CC#N)cc2)CCN(Cc2ccccc2OC(F)F)C1 (stereo unspecified),10%,-30%,-27%,12%,-29%,18
COc1ccc2c(c1OC)C(=O)OC2Nc1nc(-c2ccc(C)cc2)cs1 (stereo unspecified),x,-29%,x,x,x,x
COc1ccc(CCNC(=O)Cn2nc(C)c3c(C)n(-c4ccc(C)cc4)nc3c2=O)c(OC)c1,x,u,u,x,16µM*,x
N#Cc1cccc(CN2CCN(c3nccc(Cl)n3)C(=O)C2)c1,x,21%[176 µM],x,x,x,x
CC(C)OCCCNC(=O)c1cc(=O)[nH]c2ccccc12,x,18%,x,x,x,x
CCOC(=O)c1sc2ncnc(N3CCN(C)CC3)c2c1C,-4%,-1%,u,-2%,u,u
COc1ccc(CNc2oc(COc3ccccc3F)nc2C#N)cc1,x,-3%,x,x,x,x
SMILES,HT1080 IDH1KD tx,ALOX12 inh,TDP1 cell noCPT,HT1080NT lethal,DT40 TDP1 CPT,IL1B secr inh
COc1ccc2c(C)cc(=O)oc2c1C,6%,0%,-12%,10%,-16%,4
O=C(O)c1ccc(/C=C(\c2nc3ccccc3[nH]2)c2nc3ccccc3s2)cc1,18µM*,-17%,-27%,u,u,-70*
Cc1ccc(C(=O)c2cn[nH]c2-c2cc(Cl)ccc2O)cc1,u,u,u,u,u,25
COc1ccc(OC)c(Nc2nc(N)c([N+](=O)[O-])c(NCc3ccccc3)n2)c1,10%,285%,u,21%,u,x
O=C(CCCCCn1c(=O)[nH]c2ccccc2c1=O)N1CCN(Cc2ccc3c(c2)OCO3)CC1,-8%,0%,u,-9%,13µM*,-28
CC1(C(=O)Nc2ccc3c(c2)OCCO3)CCN1C(=O)CC1CCCC1 (stereo unspecified),21%,11%,u,6%,u,-4
CCn1c2ccccc2c2cc(NC(=O)c3cc(OC)cc(OC)c3)ccc21,1.5µM*,-2%,0.73µM*,1.3µM*,1µM*,19
O=C(O)c1cccc(N/N=C/c2cc(Br)cc(Br)c2O)c1,-8%,45µM*,-3%,-11%,-1%,-3
O=C(O)C(c1c[nH]c2ccc(Cl)cc12)N1CCN(Cc2cccnc2)CC1 (stereo unspecified),x,2%,x,x,x,x
CC(C)(C)c1cnnn1-c1ccc(NC(=O)c2ccc3c(c2)OCO3)cc1,-4%,-21%,21µM*,6%,u,-15
O=C(NC1CCC(c2ccccc2)CC1)c1n[nH]c(=O)c2ccccc12 (stereo unspecified),x,-20%,x,x,x,x
O=C(CSc1nnc(Cc2cc(=O)[nH]c(=O)[nH]2)n1-c1ccc(F)cc1)c1ccccc1,x,-11%,x,x,x,x
Cc1ccoc1C(=O)OCc1cccc(C#N)c1,x,14%,x,x,x,x
CCCN1C(=O)c2cccc3c(N4CCCCC4)ccc(c23)C1=O,7%,-23%,u,3%,u,76
CCc1ccc(NC(=O)C2CCN(S(=O)(=O)c3cccs3)CC2)cc1,-29%,-16%,u,u,u,-80*
Cc1nc2c3cccnc3nn2c(C)c1CCC(=O)Nc1cccc(Br)c1,x,-27%,x,x,x,x
COc1ccc(-c2nnc3n2CCN(C(=O)NC2CCCC2)C3)cc1,x,14%[176 µM],x,x,x,x
Oc1c(Br)cc(C=Nc2ccc3nc(-c4ccccc4)[nH]c3c2)c(O)c1Br,u,-32%,15µM*,-20%,16µM*,32
CCOC(=O)C(=CNc1cc(C)ccn1)C(=O)OCC,2%,1%,u,0%,-4%,19
COc1ccc(CCNC(=O)CSc2nc3nc(C)c(Cc4ccc(C)cc4)c(C)n3n2)cc1OC,x,-3%,21µM*,x,u,x
O=C(Cn1cccc1-c1nc(-c2ccc3c(c2)OCO3)no1)NC1CCCCC1,x,8%,x,x,x,x
